The values that follow come from PubChem BioAssay (EPA / NIEHS).

Active and inactive are the calls of the source. How the source made its calls: active means hit-call score of the fitted dose curve at least 0.9, where 1 is the maximum; inactive means score below 0.9.

Read-out in this experiment: Glutathione S-transferase M3 (GSTM3), GSTM3 (gene 2947)
Kind of experiment: LTEA_HepaRG_GSTM3: Life Technologies and Expression Analysis (LTEA) Assay for Glutathione S-transferase M3 (GSTM3) using HepaRG (AID 2283501). The conditions noted are these: mRNA level, 48 h; actives raise or lower the signal. The method, then: LTEA_HepaRG is a cell based, multiplexed-readout assay that uses HepaRG, a human liver cell line, with measurements taken at 48 hours after chemical dosing on a 96-well plate.LTEA_HepaRG_GSTM3 is one of 102 assay component(s) measured in the LTEA HepaRG cell culture assay. It is a marker of Oxidative Stress.Data from the assay component LTEA_HepaRG_GSTM3 was analyzed into 1 endpoint. This assay endpoint, LTEA_HepaRG_GSTM3, was analyzed with bidirectional fitting relative to DMSO as the negative control and baseline of activity. Using a type of inducible reporter, measures of mRNA induction for gain or loss-of-signal activity can be used to understand regulation of transcription factor activity. To generalize the intended target to other relatable targets, this assay endpoint is annotated to the transferase intended target family, where the subfamily is alkyl and aryl transferase.
A total of 1060 chemcials from the ToxCast library were tested in eight-point concentration-response experiments. Cell culture and cytotoxicity assays were conducted at Thermo Fisher Scientific's Custom Services facility (Madison, WI). A single lot of human HepaRG cells (Thermo Fisher Scientific, Frederick, MD) was used for the cell culture experiments. 96-well format collagen type I coated plates of human HepaRG cells were prepared using established methods. Briefly, cryopreserved HepaRG cells were thawed, plated at a density of approximately 100,000 cells/well in HepaRG Thaw, Plate, and General Purpose media (HPRG770, Thermo Fisher Scientific), and incubated for 48 hours. 0.5% DMSO was selected as vehicle control to balance the requisite need of DMSO in HepaRG cultures to maintain differentiation (for example, baseline metabolism, proportions of hepatocytes vs. cholangiocytes), while enabling further hepatic receptor pathway activation (for example, PXR and CAR) in response to chemical exposure. 48 hours after plating, the culture medium was replaced with HepaRG Serum-Free Incudtion Media. Cells were exposed to each test chemical in duplicate and maintained in CO2 incubators for another 48 hours. Chemical plates were thawed to room temperature and 200x concentrations of treatment groups were prepared. 8-point conentration-reponse curves were made with the highest exposure at 100 uM, followed by half-log dilutions, all in 0.5% DMSO. Each test plate contained variouse controls, induction positive controls (1mM phenobarbital), cytotoxicity positive controls ([…] aflatoxin B1), vehicle controls (0.5% DMSO), and total lysis controls (0.5% DMSO). Cell morphology images were taken using an Essen IncuCyte FLR automated microscope, with six 96-well plates imaged in about 24 minutes. Images were captured and exported and JPEG files. Spent culture media was transfered to black-well plates for the LDH assay, and remaining media was sorted at -80 C for later use. Cells were treated with RLT buffer and frozen until shipped for gene expression analysis. Total RNA was isolated from the cell suspension in 75 uL of Buffer RLT (Qiagen, Germantown, MD 20874) by Quintiles/Expression Analysis (Durham, NC) using a custom isolation procedure. Total RNA from each plate well was transferred to a preamplification plate. Fluidigm's 96.96 Dynamic ArrayTM (Fluidigm, Amsterdam, the Netherlands) technology was used for gene expression analyses by quantitative reverse transcription polymerase chain reaction (qRT-PCR, performed by Quintiles/Expression Analysis, Durham, NC)89. Standard TaqManTM Assays (Applied Biosystems/ThermoFisher Scientific, Foster City, CA) were used to assess the expression of 93 genes selected based on their selectivity and sensitivity to important hepatic receptors known to be modulated by environmental chemicals; importance in human hepatocyte functionality; and hepatotoxicity. […]
With `C[C@]12CCC(=O)C=C1CC[C@@H]1[C@@H]2CC[C@]2(C)C(=O)CC[C@@H]12`, the outcome was inactive. The same measure, in the same setting: to `C1CC2OC2CC1C1CO1` (stereo not given) belongs “inactive”. As for `CCC(C)c1cc([N+](=O)[O-])cc([N+](=O)[O-])c1O` (stereo not given), the AC50 is 4.16 µM (active). With `NS(=O)(=O)C(F)(F)C(F)(F)C(F)(F)C(F)(F)C(F)(F)C(F)(F)C(F)(F)C(F)(F)F`, the outcome was inactive. Turning to `CC1=C2C[C@H]3[C@@H](CC=C4C[C@@H](O)CC[C@@]43C)[C@@H]2CC[C@]12O[C@@H]1C[C@H](C)CN[C@H]1[C@H]2C`, the result was inactive. Take `CCNc1nc(NC(C)C)nc(SC)n1`: the result was inactive. Take `O=C(O)C(F)(F)C(F)(F)C(F)(F)C(F)(F)C(F)(F)C(F)(F)C(F)(F)C(F)(F)C(F)(F)F`: the AC50 was 74.8 µM (active). Take `CO/C=C(/C(=O)OC)c1ccccc1COc1cccc(C(F)(F)F)n1`: the AC50 was 50 µM (active).

On to `c1cc2ccc3cccc4ccc(c1)c2c34`, for which the outcome was inactive. The same measure, in the same setting: the same measure for `CCCCCCCCCC[N+](C)(C)CCCCCCCCCC`: “inactive”; for `ClC(Cl)=C(c1ccc(Cl)cc1)c1ccc(Cl)cc1`: “inactive”.

Regarding `CC#Cc1cc(C)nc(Nc2ccccc2)n1`, the AC50 was 14.5 µM (active). In the case of `Cc1ccccc1CO[C@@H]1C[C@@]2(C(C)C)CC[C@]1(C)O2`, the call was inactive.

Regarding `ClC1=C(Cl)[C@]2(Cl)[C@@H]3[C@@H](Cl)[C@H]4O[C@H]4[C@@H]3C1(Cl)C2(Cl)Cl`, the molecule was called inactive. Still for that read-out and setting: the same measure for `COc1ccc(O)c(C(C)(C)C)c1`: “inactive”; for `CCC(=O)O[C@H]1CC[C@H]2[C@@H]3CCC4=CC(=O)CC[C@]4(C)[C@H]3CC[C@]12C`: “inactive”; for `O=C(O)C(F)(F)C(F)(F)C(F)(F)C(F)(F)C(F)(F)F`: “inactive”. As to `Oc1ccc(C(c2ccc(O)cc2)(C(F)(F)F)C(F)(F)F)cc1`, the result was inactive. Take `Clc1ccc(Cl)cc1`: the result was inactive. Still for that read-out and setting: to `O=C(NC(=O)c1c(F)cccc1F)Nc1cc(Cl)c(OC(F)(F)C(F)F)c(Cl)c1` belongs “inactive”; to `CC(C)(c1ccccc1)c1ccc(O)cc1`, “inactive”. On the same count and under the same terms, the same measure for `N#Cc1ccc(N(CC(N)=O)CC(F)(F)F)cc1C(F)(F)F`: “inactive”; for `Cc1ccc(O)c(C)c1`: “inactive”; for `Cc1cc(-c2ccc(N)c(C)c2)ccc1N`: “inactive”. The same measure, in the same setting: to `Cc1cccc([N+](=O)[O-])c1` belongs “inactive”; to `CCSC(=O)N(CC)C1CCCCC1`, “inactive”. In the case of `Cc1ccccc1O`, the call was inactive.

On to `CC(c1ccc(O)cc1)(c1ccc(O)cc1)c1ccc(O)cc1`, for which the molecule was classed as inactive. For `c1ccc(-c2ccccc2)cc1`, the molecule was called inactive.

In the case of `Oc1c(Cl)c(Cl)c(Cl)c(Cl)c1Cl`, the AC50 was 4.88 µM (active). On to `CN(C)CCO`, for which the outcome was inactive.

With `CCCCCCCCOC(=O)c1ccccc1C(=O)OCCCCCCCC`, the result was inactive. Regarding `CCC(C)(CC)c1cc(NC(=O)c2c(OC)cccc2OC)on1`, the call was inactive. On the same count and under the same terms, to `CCCCCCOC(=O)c1ccccc1C(=O)OCCCCCC` belongs “inactive”.

As to `O=C(NC(=O)c1cc(F)c(F)cc1Cl)Nc1cc(F)ccc1N1CCC(C(=O)O)CC1`, the molecule was classed as inactive. Take `CCCN(CCC)N=O`: the molecule was called inactive. In the case of `ClC1=C(Cl)[C@]2(Cl)[C@@H]3[C@@H]4C[C@@H]([C@H]5O[C@@H]45)[C@@H]3[C@@]1(Cl)C2(Cl)Cl`, the outcome was inactive. Same read-out and setting: the same measure for `Cc1cccc(C)c1N`: “inactive”; for `Nn1cnnc1`: “inactive”.

On to `Cc1cc2c3c(c1)C(c1ccccc1)=N[C@@H](NC(=O)c1ccncc1)C(=O)N3CC2`, for which the molecule was classed as inactive.

In general, AC50 refers to the concentration giving half of the maximal activity seen.
